This is a sample that favours compounds with a hit; in the whole collection about 3% have one here.
PLK1 PBD inh: PLK1 (human) polo-box domain binding inhibition; Potency, µM, for inactives: max response, negative = inhibition, most hits filed as inhibitors; P53350; Plk1 PBD binding of FITC phosphopeptide, fluorescence polarization; AID 720504; 360,000 compounds, 2.8% hits; further: series mostly up to about 57 µM; nearly all actives have a fitted effect of over 65% in size
Target sequence (P53350 whole entry, looked up, the tested form may be a part): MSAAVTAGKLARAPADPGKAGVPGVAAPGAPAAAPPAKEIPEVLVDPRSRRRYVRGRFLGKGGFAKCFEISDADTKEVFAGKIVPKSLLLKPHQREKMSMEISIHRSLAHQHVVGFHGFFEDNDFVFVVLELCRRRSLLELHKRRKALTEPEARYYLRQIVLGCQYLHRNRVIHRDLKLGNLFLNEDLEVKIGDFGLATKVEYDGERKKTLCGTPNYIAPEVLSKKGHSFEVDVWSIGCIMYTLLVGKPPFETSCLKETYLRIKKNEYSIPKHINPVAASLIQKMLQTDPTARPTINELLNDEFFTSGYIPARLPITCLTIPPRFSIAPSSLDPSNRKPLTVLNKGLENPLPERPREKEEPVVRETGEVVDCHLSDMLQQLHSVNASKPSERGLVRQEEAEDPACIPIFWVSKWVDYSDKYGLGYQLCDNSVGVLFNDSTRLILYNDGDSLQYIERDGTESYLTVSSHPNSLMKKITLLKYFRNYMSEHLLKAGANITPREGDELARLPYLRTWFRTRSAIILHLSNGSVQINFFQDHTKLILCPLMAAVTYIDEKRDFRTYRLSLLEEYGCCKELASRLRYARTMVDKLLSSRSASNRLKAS
ALOX12 inh: blocks human arachidonate 12S-lipoxygenase | 580,000 compounds, 1.1% hits | P18054 | AID 1671190 | purified 12hLO, xylenol orange hydroperoxide absorbance | Potency, µM (titrated, usually from 108 µM), without a hit: top-dose activity change, negative = inhibition, hits mostly inhibitors
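Purified human 12hLO at 150 nM in 25 mM Hepes, 0.01% Triton X-100, pH 7.0, preincubated 15 min at room temperature with compound. Reaction started with 40 uM arachidonic acid, 30 min at room temperature. Hydroperoxide measured by Fe-xylenol orange, 573/405 nm absorbance ratio.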
KAT2A inh: GCN5L2 (KAT2A) acetyltransferase inhibition; Q92830; GCN5L2 HAT assay, ThioGlo1 CoA-SH fluorescence; Potency, µM (titrated, usually from 58.9 µM), inactives show at the top dose activity change, negative = inhibition, hits mostly inhibitors; 390,000 compounds, 0.21% hits; AID 504327
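Fluorescence readout, Ex340nm/Em540nm: ThioGlo1 (50uM final) reacts with free CoA thiol released as 20nM GCN5L2 acetylates H3(1-25) peptide (75uM) using acetyl-CoA (70uM). Compound and enzyme sat 15 min beforehand; 20 min room-temperature reaction.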
VDR inhibitor: inhibitors of human vitamin D receptor; P11473; VDR-SRC2-3 peptide fluorescence polarization, 2 h; Potency, µM, for the others: max response, negative = inhibition, hits mostly inhibitors; 400,000 compounds, 0.93% hits
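The screen uses fluorescence polarization to detect compounds that interfere with recruitment of the SRC2-3 coactivator peptide to VDR; plates are read after 2 h at room temperature.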
Starred values were filed as active, the others as inactive; ? = inconclusive; nt = no result shown; [ ] = dose if it differs, or a comment. The call rests on the fitted dose curve; in most records, active means well fitted curve in the direction sought with a large enough effect; inconclusive means small, poorly fitted or top-dose-only effect, or another doubt; inactive means no such curve, though single readings can be large; an effect the other way counts as inactive or inconclusive. On the % scale 0 is the no-effect control and ±100 the full control effect; potency means the concentration at half of the fitted maximal effect.

SMILES	PLK1 PBD inh	ALOX12 inh	KAT2A inh	VDR inhibitor
COc1cc(/C=C2\C(C)=C(C#N)c3nc(N)c(C#N)c(C)c32)ccc1OCC(=O)O	27µM*	?	1%	-19%
O=C(CNS(=O)(=O)c1ccccc1)N/N=C/c1ccc(O)cc1	-15%	-17%	-8%	3%
CC(C)(C)OC(=O)N1Cc2ccccc2C[C@H]1C(=O)Nc1ccc2c(c1)OCO2	nt	19%	nt	nt
CCOC(=O)C1=C(CC)Nc2ccccc2N=C1NC(=O)c1ccc(S(=O)(=O)N2CCOCC2)cc1	4%	-8%	-17%	0%
NNc1cccc(S(=O)(=O)c2cccc(NN)c2)c1	nt	11µM*	nt	nt
O=C(NC1CCCCC1)C(c1ccccc1)N1CCc2ccccc21 (stereo unspecified)	-7%	-15%	-7%	-2%
CN(C)C(=O)c1ccc(-c2nccc(NCc3ccccc3)n2)cc1	nt	45µM*	?	?
Cc1cnc(C(=O)N(C)Cc2ccc(Br)o2)cn1	nt	-11%	nt	nt
COc1ccc(-c2ccc(CCC(=O)Nc3ccc(OC)c(Cl)c3)o2)cc1	nt	-63%	nt	nt
CC(C)C(=O)NC(=S)Nc1ccc(NC(=O)c2cccc(Cl)c2)cc1	nt	16µM*	nt	nt
COc1ccccc1NS(=O)(=O)c1cc(NC(=O)C(C)(C)C)ccc1N1CCOCC1	-1%	-19%	-7%	-22%
CC(C)c1noc(COc2ccc(C(=O)NC3CCCC3)cc2)n1	nt	22%	nt	nt
S=C(NCc1ccc(Cl)cc1)NC1CCCC1	nt	40µM*	nt	nt
CNC(=O)CSc1ncnc2c1cnn2-c1ccccc1	-1%	-4%	-3%	-13%
CCCSC1=C(C#N)C(c2cc(OC)ccc2OC)CC(=O)N1 (stereo unspecified)	-4%	9%	-1%	18%
CCc1ccc(/C=C(/C#N)C(=O)c2c(C)[nH]c3ccccc23)cc1	nt	14µM*	nt	nt
COc1ccc2c(C)cc(=S)[nH]c2c1	11µM*	?	-4%	-4%
Fc1cccc(Cl)c1C1NC(=S)NC2=C1CCc1ccccc12 (stereo unspecified)	nt	40µM*	nt	nt
Cc1oc2c(O)c(O)ccc2c(=O)c1-c1ccccc1	-8%	?	-8%	6%
CCCC(=O)Nc1nn2c(CC(C)C)nnc2s1	nt	25µM*	nt	nt
CCOc1ccc(S(=O)(=O)[C@H]2CS(=O)(=O)C[C@@H]2N2CCN(c3ncccn3)CC2)cc1	nt	23%	nt	nt
CC(NC(=O)c1cccc2c1CCN2C(=O)Nc1ccc(F)cc1)c1ccccn1 (stereo unspecified)	nt	68%	nt	nt
COc1ccccc1CNC(=O)CCc1nnc2ccc(NCCCN3CCCC3=O)nn12	21µM*	-9%	-3%	-9%
O=C(Nc1ccc(F)cc1F)c1cc(-c2ccc[nH]2)n[nH]1	nt	11µM*	nt	nt
COc1ccccc1CNc1nc(C)c(C(=O)N(C)C)s1	24µM*	?	-13%	?
SMILES	PLK1 PBD inh	ALOX12 inh	KAT2A inh	VDR inhibitor
CC(C)CC1=NN(C(=O)c2ccncc2)C(O)(C(F)(F)F)C1 (stereo unspecified)	24µM*	32%	2%	?
NS(=O)(=O)c1cccc(NC(=O)CCC(=O)c2cccs2)c1	-7%	0%	-17%	172%
COc1ccc(NC(=O)C(C2CC2)n2c(=O)c(-c3ccco3)nc3ccccc32)cc1 (stereo unspecified)	-8%	?	nt	nt
COc1ccc2c(c1)C(=O)C(=O)N2CC1COc2ccccc2O1 (stereo unspecified)	-29%	-25%	-14%	?
Cc1nn(CCc2nc(-c3ccccc3)cs2)c2[nH]c(=O)cc(C(F)(F)F)c12	nt	7.1µM*	nt	nt
CCN(CC)c1ccc(NC(=O)CCS(=O)(=O)c2ccc(Br)cc2)c(C)c1	27µM*	-23%	-1%	7%
CCOC(=O)c1csc(C)c1-c1ccccc1	nt	3%	nt	nt
CC(=O)/C=C(\C)Nc1ccc(-c2cnc(-c3ccccc3)o2)cc1	-8%	0%	28µM*	-6%
COc1ccc(OC)c(NC(=O)c2c(-n3cnnn3)sc(C)c2C)c1	nt	19%	nt	nt
CC(C)NC(=O)c1ccccc1CSc1nc2ccccc2o1	nt	-26%	nt	nt
CS(=O)(=O)Nc1cccc(-c2nccc(-n3ccnc3)n2)c1	nt	22µM*	-23%	?
CCOCCn1c(SCc2ccc(F)cc2)nc2c1c(=O)[nH]c(=O)n2C	-3%	31%	-1%	-11%
O=[N+]([O-])c1cc([N+](=O)[O-])c(Oc2cc(F)cc(F)c2)cc1NN1CCCCC1	27µM*	9%	-2%	-28%
Cc1ccccc1OCCN(C)Cc1cc(=O)oc2c(C)c(O)ccc12	nt	-24%	nt	nt
COc1ccc(NC(=O)CN(c2cc(C)cc(C)c2)S(=O)(=O)c2c(C)n[nH]c2C)cc1	30µM*	5%	-4%	89µM*
CCN1CCN(c2cc(C(=O)O)c3cc(NC(=O)C(C)C)ccc3n2)CC1	nt	16µM*	nt	nt
O=c1oc2cc(O)ccc2cc1-c1nc(-c2ccc(Cl)cc2)cs1	nt	8%	nt	nt
CCN(CC)C(=O)c1cc2sc3ccccc3c2s1	-3%	16µM*	-8%	-7%
CC(O)(c1cccc(F)c1)c1nc(-c2ccccc2)cs1 (stereo unspecified)	-6%	10µM*	nt	nt
CCCN1C(=O)c2cccc3c(N4CCCCC4)ccc(c23)C1=O	-6%	-23%	4%	-12%
Cc1c(C(O)CN2CCN(Cc3ccc4c(c3)OCO4)CC2)c2ccccc2n1C (stereo unspecified)	-14%	45µM*	-14%	-19%
Cc1ccc(CN(C)C(=O)Cn2c(=O)c3c(ncn3C3CCCC3)n(Cc3ccccc3)c2=O)o1	nt	0%	nt	nt
COc1cc(OC)cc(C(=O)NCC2CCCO2)c1 (stereo unspecified)	0%	-2%[57.4 µM]	-9%	-13%
Cn1c(C(=O)O)c(CC(=O)Nc2ccc(F)cc2F)c2ccccc21	-4%	14%	-6%	-4%
Cc1c(C)c2ccc(OCC(=O)NCCc3ccc(S(N)(=O)=O)cc3)c(C)c2oc1=O	nt	-48%	nt	nt
SMILES	PLK1 PBD inh	ALOX12 inh	KAT2A inh	VDR inhibitor
O=C(NCc1ccccc1)C(c1cccc2ccccc12)n1c(=O)c(-c2ccco2)nc2ccccc21 (stereo unspecified)	-16%	?	nt	nt
Cc1ccc(C(=O)N/N=C\c2ccc(-c3ccc(Cl)c(Cl)c3)o2)cn1	0%	0%	-7%	1%
Cc1cc(C)n2nc(C(=O)NCc3ccccc3)cc2n1	21µM*	?	-3%	?
CCCCn1c(NC(=S)Nc2ccccc2)nc2ccccc21	-16%	18µM*	-11%	0%
O=C(NC1CCCCC1)C1CN(S(=O)(=O)c2ccccc2Cl)CC12CCOCC2 (stereo unspecified)	nt	-8%	nt	nt
Cc1nc(NC2CC2)sc1C(=O)NCCc1ccccc1	nt	20%	nt	nt
O=c1oc2c(O)cccc2cc1-c1nc2ccccc2[nH]1	1.9µM*	?	?	-15%

Screening results deposited in PubChem by National Center for Advancing Translational Sciences (NCATS).
